Experimental data: PubChem BioAssay (EPA / NIEHS)
The source made the active and inactive calls. How the source made its calls: active means hit-call score of the fitted dose curve at least 0.9, where 1 is the maximum; inactive means score below 0.9.

The compounds below were run against Transcription factor Sp1 (Homo sapiens) (UniProt P08047) (assay: ATG_Sp1_CIS: Attagene CIS-FACTORIAL HepG2 Assay for human Specificity Protein 1 (Sp1) (AID 2282961)). Conditions: HepG2 Sp1 cis-reporter transcription, actives raise or lower the signal.
Experimental: ATG_CIS is a cell-based, multiplexed-readout assay that uses HepG2, a human liver cell line, with measurements taken at 24 hours after chemical dosing in a 24-well plate.ATG_Sp1_CIS is one of 52 assay component(s) measured or calculated from the ATG_CIS assay. It is designed to make measurements of mRNA induction, a form of inducible reporter, as detected with fluorescence intensity signals by Reverse transcription polymerase chain reaction (RT-PCR) and Capillary electrophoresis technology.Data from the assay component ATG_Sp1_CIS was analyzed into 1 assay endpoint. This assay endpoint, ATG_Sp1_CIS, was analyzed with bidirectional fitting relative to DMSO as the negative control and baseline of activity. Using a type of inducible reporter, measures of mRNA for gain or loss-of-signal activity can be used to understand the reporter gene at the transcription factor-level as they relate to the gene SP1. Furthermore, this assay endpoint can be referred to as a primary readout, because this assay has produced multiple assay endpoints where this one serves a reporter gene function. To generalize the intended target to other relatable targets, this assay endpoint is annotated to the dna binding intended target family, where the subfamily is zinc finger.
Human liver HepG2 cells are transiently transfected with multiple reporter transcription units (MRTUs) in 6-well plates using FuGene 6 reagent (Roche; 3 ml FuGene/1 mg DNA). The MRTU constructs are regulated by a cis-regulating element (promoter). […] A major difference between the CIS and TRANS system is that in CIS activities of endogenous TFs are measured, whereas the TRANS assay evaluates changes in activities of exogenous, chimeric NR-Gal4 proteins. […] At the end of 24 hour incubation, total RNA was isolated using TriZol reagent (Invitrogen). The isolated RNA is then reverse-transcribed using oligo(dT) primer and Mo-MLV reverse transcriptase (Invitrogen) with DNAse I (Ambion) treatment for 30 min. The one-tenth of the produced cDNA was amplified by PCR using Taq DNA polymerase (Invitrogen) and two reporter sequence-specific primers. The PCR products were fluorescently labeled by primer extension with 6-arboxyfluorescein (6-FAM) 5'-labeled reporter sequence-specific primer (2 min at 95 C, 20 s at 68 C and 10 min at 72 C) and these products were digested with 5U of HpaI (New England Biolabs) for 2h at 37 C. The fragments were purified using Qiaquick PCR columns (Qiagen), analyzed on an ABI 3130xL genetic analyzer (Applied Biosystems) with peak positions identified by using a set of X-rhodamine (ROX)-labeled MapMarker1000 molecular weight standards (BioVentures). The raw capillary electrophoresis data was processed using Attagraph software (Attagene).

Sequence of Transcription factor Sp1 (Homo sapiens) (P08047 whole entry, looked up): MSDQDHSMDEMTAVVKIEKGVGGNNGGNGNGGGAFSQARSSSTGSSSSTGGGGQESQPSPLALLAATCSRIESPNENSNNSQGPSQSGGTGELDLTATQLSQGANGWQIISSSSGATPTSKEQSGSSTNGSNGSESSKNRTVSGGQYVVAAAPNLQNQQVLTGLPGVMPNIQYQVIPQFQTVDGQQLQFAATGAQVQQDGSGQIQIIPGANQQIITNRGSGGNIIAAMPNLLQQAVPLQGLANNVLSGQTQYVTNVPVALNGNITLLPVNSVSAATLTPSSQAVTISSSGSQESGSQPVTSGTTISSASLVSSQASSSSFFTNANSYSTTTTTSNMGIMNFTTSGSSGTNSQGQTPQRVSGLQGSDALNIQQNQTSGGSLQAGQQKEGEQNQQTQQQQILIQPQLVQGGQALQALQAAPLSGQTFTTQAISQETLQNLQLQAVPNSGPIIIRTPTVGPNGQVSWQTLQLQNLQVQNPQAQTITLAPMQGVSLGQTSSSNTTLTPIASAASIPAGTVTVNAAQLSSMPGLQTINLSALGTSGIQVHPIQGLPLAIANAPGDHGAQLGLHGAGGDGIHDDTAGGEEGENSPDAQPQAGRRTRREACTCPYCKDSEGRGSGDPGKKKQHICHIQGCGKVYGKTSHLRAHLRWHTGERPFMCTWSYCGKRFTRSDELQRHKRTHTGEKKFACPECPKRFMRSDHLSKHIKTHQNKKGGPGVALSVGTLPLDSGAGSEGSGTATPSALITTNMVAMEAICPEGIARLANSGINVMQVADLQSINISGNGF

outcome, inactive:
O=C(NS(=O)(=O)/C=C/c1ccccc1)c1ccc(F)cc1Cl
COC(=O)CC(=O)OC
CC(O)CN(CCN(CC(C)O)CC(C)O)CC(C)O (stereo not given)
CC(=O)OC[C@H]1O[C@@](COC(C)=O)(O[C@H]2O[C@H](COC(C)=O)[C@@H](OC(C)=O)[C@H](OC(C)=O)[C@H]2OC(C)=O)[C@@H](OC(C)=O)[C@@H]1OC(C)=O
COc1cccc(-c2ccc(/C=C\CN3CCCCCC3)cc2Cl)c1
O=C1CCC(N2C(=O)c3ccccc3C2=O)C(=O)N1 (stereo not given)
Cn1c(=O)cc(Oc2ccc(F)cc2F)c2cnc(NCC(C)(C)O)nc21
COC(=O)c1c(Cl)c(Cl)c(C(=O)OC)c(Cl)c1Cl
CC(C)CCO
C=CCCCCCCCCC(=O)O
CCCCC(CC)COC(=O)CCCCCCCCC(=O)OCC(CC)CCCC (stereo not given)
O=P(OC(CCl)CCl)(OC(CCl)CCl)OC(CCl)CCl
Cc1ccc(O)cc1
C1N2CN3CN1CN(C2)C3
COc1ccc2sc(C(=O)Nc3nnn[nH]3)c(OC(C)C)c2c1
CN(C)c1ccc(N=NS(=O)(=O)O)cc1
CCOC(=O)c1ccc(C2CCC(NC[C@H](O)COc3ccc(O)c(NS(C)(=O)=O)c3)CC2)cc1 (stereo not given in full)
Clc1nc(Cl)c(Cl)c(Cl)c1Cl
Cn1c(=O)c2c(ncn2C)n(C)c1=O
CC(C)=CCC/C(C)=C/CO
Cn1cnc([N+](=O)[O-])c1Sc1ncnc2nc[nH]c12
CCN(C(=O)c1cc(C)cc(OC[C@H](C)Nc2ccncc2)c1)C(C)C
On1ccccc1=S
CC(C)=CCCC(C)=CC=O
Cc1ccc(C)c(O)c1
CC(=O)c1ccc2c(c1)[C@H](NC(=O)c1ccc(F)cc1)[C@@H](O)C(C)(C)O2
CC(C)=CCCC(C)CCO (stereo not given)
CCCCCCCCCCCCc1ccccc1
CC(C)CCCCCCOC(=O)c1ccc(C(=O)OCCCCCCC(C)C)c(C(=O)OCCCCCCC(C)C)c1
COC(=O)c1ccccc1O
CCOCCO
Cc1c(-c2cccnc2)c2ccccc2n1CCCCC(=O)O
CC(C)=CCC/C(C)=C\CO
CC[C@H]1OC(=O)[C@H](C)[C@@H](O[C@H]2C[C@@](C)(OC)[C@@H](O)[C@H](C)O2)[C@H](C)[C@@H](O[C@@H]2O[C@H](C)C[C@H](N(C)C)[C@H]2O)[C@](C)(O)C[C@@H](C)C(=O)[C@H](C)[C@@H](O)[C@]1(C)O
O=C(O)c1cc(N=Nc2ccc(S(=O)(=O)Nc3ccccn3)cc2)ccc1O
O=C(O)CC(O)C(=O)O (stereo not given)

AC50, active:
C1=CCCC=CCCC=CCC1 165 µM
CCCN(C1CCN(C(=O)C2CCNCC2)CC1)[C@@H]1CCc2ccc(OC)cc2C1 177 µM
COCCOc1cc2cc(C(=O)NC3CCN(C(C)C)CC3)n(CC(=O)Nc3ccc(Cl)cn3)c2cn1 100 µM
Oc1ccc2c(c1)-c1ccccc1C2 11.9 µM
